Jurkat NFkB inh – lowers PMA/ionomycin-induced NF-kB signal in Jurkat cells. inhibition, % at 4 µM. PMA/ionomycin-induced NF-kB luciferase reporter, luminescence. 0.53% of 330,000 active; in the data active means inhibition above about 50%
NR2F2 inh – blocks human COUP-TFII nuclear receptor; P24468; HEK293T NGFI-A luciferase reporter, luminescence; inhibition, % at 8.6 µM; 0.7% of 370,000 active;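 active means inhibition above a per-plate cutoff, mean inhibition of test wells between control levels plus 3 SD, cut at about 38% in these data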;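 further: cells cotransfected with COUP-TFII expression vector driving the NGFI-A reporter; 0% = median of COUP-TF2 test wells and 100% = reporter-only cells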
Target sequence (P24468 whole entry, looked up): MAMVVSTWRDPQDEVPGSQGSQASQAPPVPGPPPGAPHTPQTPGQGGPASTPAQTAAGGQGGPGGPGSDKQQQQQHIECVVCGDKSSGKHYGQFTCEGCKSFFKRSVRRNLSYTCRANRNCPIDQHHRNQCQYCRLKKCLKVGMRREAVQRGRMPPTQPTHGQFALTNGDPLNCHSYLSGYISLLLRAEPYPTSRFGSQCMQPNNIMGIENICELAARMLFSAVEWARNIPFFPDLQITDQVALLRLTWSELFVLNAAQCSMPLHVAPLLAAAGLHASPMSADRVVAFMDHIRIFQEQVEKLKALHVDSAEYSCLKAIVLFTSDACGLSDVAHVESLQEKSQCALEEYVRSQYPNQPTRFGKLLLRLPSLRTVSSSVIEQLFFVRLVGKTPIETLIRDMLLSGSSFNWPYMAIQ
GalR3 antag – human GalR3 antagonism; O60755; HEK293 GalR3-CNG cAMP membrane potential fluorescence; galR3 body fused to GalR1 C-terminus; inhibition, % at 3 µM; 0.44% of 360,000 active; AID 651719;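 active means inhibition above the screen-wide average plus 3 SD, cut at about 13% in these data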;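 further: forskolin and galanin both at EC90 stimulate the cells; cAMP rise reported by CNG channel membrane potential dye signal; 0% = forskolin plus galanin with DMSO and 100% = forskolin alone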
Gli-Sufu antag – blocks Gli-Sufu signaling in a luciferase reporter; Sufu-KO-LIGHT fibroblasts, Gli luciferase reporter luminescence; inhibition, % at 5 µM; 0.74% of 340,000 active; AID 588413;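 active means inhibition above about 55%, limit read from the data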;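 further: 0% = DMSO-treated cells and 100% = wells with medium but no cells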
697 NFkB inh – inhibitors of the PMA/ionomycin-induced NF-kB reporter in 697 B cells; inhibition, % at 4 µM; 0.33% of 330,000 active; 697 B-cell NF-kB luciferase reporter, 16 h; in the data active means inhibition above about 35%
Gli-Sufu confirm – confirmation of Gli-SUFU pathway antagonists; inhibition, % at 5 µM; Sufu-KO-LIGHT cells, Gli luciferase reporter, luminescence; shares compounds with Gli-Sufu antag; AID 602428; 40% of 2,500 active;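 active means mean inhibition at 5 µM reaching about 45%, limit read from the data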;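 further: plate controls were DMSO-treated cells for no effect and wells lacking cells for full effect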
SufuKO cytotox – cytotoxic in Gli-SUFU antagonist counter-screen. shares compounds with Gli-Sufu antag. Sufu-KO-LIGHT cells cytotoxicity, ATP luminescence. cytotoxicity, % at 5 µM. 32% of 2,500 active;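 active means mean cytotoxicity at 5 µM above about 25%, limit read from the data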;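 further: cells exposed to compound overnight for roughly 16 to 18 hours; plate controls were DMSO wells with cells for no effect and medium without cells for full effect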
Wnt3a counter – counter-screen for Gli-SUFU antagonists: Wnt3a reporter inhibition; shares compounds with Gli-Sufu antag; Wnt-LIGHT cells, Wnt3a-driven luciferase reporter, luminescence; inhibition, % at 6.25 µM; 20% of 2,500 active;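 active means mean inhibition above about 25%, limit read from the data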
* = called active by the depositor; nt = no result given. Shown are actives, neighbours in structure and some others; about 2% of the full set was active somewhere.

SMILES	Jurkat NFkB inh	NR2F2 inh	GalR3 antag	Gli-Sufu antag	697 NFkB inh	Gli-Sufu confirm	SufuKO cytotox	Wnt3a counter
COc1ccc(NS(=O)(=O)c2ccc3c(c2)N(C(C)=O)CC(C)S3)c(OC)c1 (stereo not given)	15	2	-9	54	-26	16	7	9
CC(=O)c1cccc(NC(=O)c2ccc(NS(C)(=O)=O)cc2)c1	-10	-17	2	2	4	nt	nt	nt
CC(=O)[C@@]1(O)CCC2C3CC[C@H]4C[C@@H](O)CC[C@]4(C)C3CC[C@@]21C (stereo not given in full)	0	0	-5	-3	-10	nt	nt	nt
N[C@H](C(=O)N1CCC[C@@H]1C(=O)N1CCC2CCN(S(=O)(=O)c3ccccc3)CC21)c1ccccc1 (stereo not given in full)	nt	16	nt	nt	nt	nt	nt	nt
CCC(C)[C@H]1CN=C(N)N1CC1CCCCC1 (stereo not given in full)	-13	nt	nt	65*	2	68*	26*	29*
Nc1nc2n(n1)C(c1ccco1)CC(c1ccc(Cl)cc1Cl)N2 (stereo not given)	-4	-10	-3	50	5	8	11	6
COc1cc(C(=O)NC2CCN(C)CC2)ccc1Nc1ncc2c(n1)N(Cc1ccccc1)CCC(=O)N2C	nt	-1	-4	91*	nt	89*	20	-101
O=C1/C(=C/c2cccnc2)CCc2c1[nH]c1ccccc21	-19	15	-2	-22	-66	nt	nt	nt
COc1cccc2nc3c(C(=O)NCCN(C)C)cccc3cc12	nt	-47	-2	70*	nt	62*	23	-98
CC#CC[N+](C)(C)CCCCCCCCCC	32	34	-2	68*	9	79*	43*	35*
O=C(Nc1ccc(N2CCOCC2)c(Cl)c1)c1c(F)c(F)c(F)c(F)c1F	10	7	0	-10	-6	nt	nt	nt
CCOC(=O)[C@@]12CCCC=C1N(CCc1ccc(Cl)cc1)C(=O)[C@H]2CC(=O)NCCc1ccccc1OC	nt	-1	nt	nt	nt	nt	nt	nt
O=C(NCCc1ccccc1)C1CCN(c2ncccn2)CC1	4	-18	3	-11	0	nt	nt	nt
CC1=NN(c2ccccc2)C(=O)/C1=C\N1CC(C)OC(C)C1 (stereo not given)	6	1	-7	98*	6	24	9	5
COC(=O)[C@]12C[C@H](CC(=O)N3CCN(C(=O)c4ccco4)CC3)C(=O)N(CCC3=CCCCC3)C1=C[C@H](C1CCCC1)O[C@@H]2C	nt	7	nt	nt	nt	nt	nt	nt
Cc1csc(NC(=O)c2cc3c(s2)CCC3)n1	-85	-10	-1	62*	18	-62	12	-1
C[C@@H]1COc2cc(Br)ccc2S(=O)(=O)N1Cc1cn(Cc2ccc(F)cc2)nn1	nt	-24	nt	nt	nt	nt	nt	nt
CS(=O)(=O)N(CC(=O)N1CCOCC1)c1ccc(Cl)cc1	-2	-5	-2	56*	-13	20	2	5
Cc1ccc(C(=O)NC(=S)Nc2ccccc2N2CCOCC2)cc1C	10	nt	nt	89*	5	23	14	-37
Cc1cc(-c2cccnc2)c(C#N)c(SCc2cccc(F)c2)n1	-7	-1	-6	55	-1	31	22	2
O=C(c1cccnc1Cl)N1CCC(Oc2cccnc2)CC1	nt	9	nt	nt	nt	nt	nt	nt
CN1CCCCC(NC(=O)c2ccccc2)C1=O (stereo not given)	nt	15	-3	nt	nt	nt	nt	nt
Cc1ccc2nc(SCC(=O)NCc3ccccc3)nc(=O)n2c1	5	13	-2	97*	3	21	33*	-17
Brc1cccc(Cn2ccc3ccc(-c4ccc5ccn(Cc6cccc(Br)c6)c5c4)cc32)c1	nt	-5	nt	nt	nt	nt	nt	nt
COc1cc(OC)c(OC)cc1/C=N/n1c(COc2ccccc2)n[nH]c1=S	-17	8	-5	57*	-16	25	18	-21
CN(C)C(=O)CCc1ccc2c3c([nH]c2c1)[C@]1(C)[C@@H](C(=O)N2CCCCC2)C[C@H](CC(=O)NCc2ccco2)C(=O)N1CC3	nt	-11	2	1	12	nt	nt	nt
CC1CCC(C(C)C)C(OCC(O)CN2CCOCC2)C1 (stereo not given)	31	-12	-8	54	3	11	4	-18
CN1CCN(C2=Cc3ccccc3Sc3cc(F)c(Cl)cc32)CC1	-11	-12	-12	54	-16	23	0	-34
CC(NCc1ccco1)C(=O)N1CCN(c2cccc(C(F)(F)F)c2)CC1 (stereo not given)	nt	7	nt	nt	nt	nt	nt	nt

Compound activity as filed in PubChem BioAssay.
